# Screening results from PubChem.
# Anthrax LF prot: Bacillus anthracis LF protease inhibitors, primary screen, biochemical, multiplex microsphere, MLPCN library; inhibition, % at 10 µM; actives 0.12% (n = 360,000); multiplex microsphere protease cleavage assay; also: plate controls were buffer without enzyme for full effect and enzyme alone for no effect
# Target sequence (P15917 whole entry, looked up): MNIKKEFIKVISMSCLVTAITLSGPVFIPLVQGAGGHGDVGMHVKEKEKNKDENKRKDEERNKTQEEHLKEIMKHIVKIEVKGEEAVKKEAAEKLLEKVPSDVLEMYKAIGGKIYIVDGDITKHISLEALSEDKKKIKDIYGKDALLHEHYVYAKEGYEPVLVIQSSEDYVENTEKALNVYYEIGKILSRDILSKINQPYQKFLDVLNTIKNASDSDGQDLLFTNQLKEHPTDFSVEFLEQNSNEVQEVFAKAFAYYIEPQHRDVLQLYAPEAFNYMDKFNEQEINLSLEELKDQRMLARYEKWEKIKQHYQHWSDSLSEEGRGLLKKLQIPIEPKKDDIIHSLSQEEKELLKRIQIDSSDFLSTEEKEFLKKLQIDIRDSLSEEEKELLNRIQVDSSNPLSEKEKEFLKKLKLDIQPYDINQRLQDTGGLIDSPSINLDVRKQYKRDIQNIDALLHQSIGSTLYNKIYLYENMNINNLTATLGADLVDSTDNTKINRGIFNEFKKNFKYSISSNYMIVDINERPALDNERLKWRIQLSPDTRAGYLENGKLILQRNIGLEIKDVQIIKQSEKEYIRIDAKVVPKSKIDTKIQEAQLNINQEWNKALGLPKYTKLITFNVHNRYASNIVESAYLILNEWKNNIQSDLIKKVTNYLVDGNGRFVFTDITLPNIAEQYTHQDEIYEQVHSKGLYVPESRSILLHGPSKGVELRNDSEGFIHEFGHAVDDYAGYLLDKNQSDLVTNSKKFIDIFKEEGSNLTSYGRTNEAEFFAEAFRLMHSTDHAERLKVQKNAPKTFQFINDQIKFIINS
# BoNT-F LC inh: BoNT/F light chain protease inhibitors, primary screen, biochemical, flow cytometry, MLPCN library. actives 0.22% (n = 360,000). Botulinum neurotoxin type F light chain protease (Clostridium botulinum). Multiplex microsphere protease cleavage assay. inhibition, % at 10 µM; in the data active = inhibition above about 35%, passing the limit was not always enough; inconclusive = no clear call, values can overlap the other calls; also: plate controls were buffer without enzyme for full effect and enzyme alone for no effect
# SARS 3CLpro inh: SARS-CoV 3CLpro protease inhibitors, primary screen, biochemical, quenched FRET | inhibition, % at 6 µM | AID 1706, 2009 | actives 0.14% (n = 290,000) | recombinant SARS-CoV 3CLpro, quenched FRET peptide cleavage; in the data active = inhibition above about 12%
# BoNT-A LC inh2: BoNT/A light chain protease inhibitors, primary screen, biochemical, flow cytometry, MLPCN library | multiplex microsphere protease substrate cleavage | inhibition, % at 10 µM | actives 0.17% (n = 360,000) | AID 588499, 2011; also: plate controls were buffer without enzyme for full effect and enzyme alone for no effect
# Bead autofluor: compound fluorescence in toxin protease inhibitor counterscreen; fluorescence intensity (test concentration not listed); AID 624483; compound autofluorescence counterscreen, microsphere flow cytometry; active compounds read high; actives 3.1% (n = 360,000); in the data active = fluorescence intensity above about 16000; inconclusive = no clear call, values can overlap the other calls
# * marks the source's active call; other numbers are inactive results; ? = inconclusive; . = no result shown. This is a sample that favours compounds with a hit; in the whole collection about 3.5% have one here. Rule as the data show it, unless noted: active = inhibition above about 30%; inconclusive = no clear call, values can overlap the other calls; inactive = below that.
SMILES,Anthrax LF prot,BoNT-F LC inh,SARS 3CLpro inh,BoNT-A LC inh2,Bead autofluor
COc1ccc(OC)c(CC(=O)O)c1,-1,-4,0,?,23906*
Cn1c(CNc2ccc(Br)cc2)nc2ccccc21,5,-10,-1,-2,4167
COc1cc(CNn2nnnc2N)cc(Br)c1OCc1c(Cl)cccc1Cl,-1,-6,-1,?,23392*
COc1ccc(O)c(C2NC(CC(C)C)(C(=O)O)C3C(=O)N(Cc4ccccc4)C(=O)C23)c1 (configuration not stated),-2,-1,-1,-1,16430*
O=C(NCCN1CCCCC1)Nc1ccccc1,1,-9,-2,-3,24890*
O=C1OC(Oc2ccccc2)(c2ccccc2)c2ccccc21 (configuration not stated),0,-8,7,0,8294
COC(=O)c1cccc(/C=N/NC(N)=S)c1O,-4,-3,-2,-1,4096
Cn1nnc2sc3c(c2c1=O)CCCC3,-1,-5,-11,-2,23005*
Cn1c(NC(=O)c2ccco2)c(-c2ccccc2)c(=O)c2ccccc21,-3,-4,5,0,8467
COC(=O)[C@H](CCSC)NC(=O)N1CCN(Cc2ccccc2)CC1,-1,8,3,1,7719
O=C(Nc1ccc(-c2cn3ccsc3n2)cc1)c1ccc(F)c(S(=O)(=O)N2CCOCC2)c1,-6,-3,-6,-2,19935*
FC(F)(F)c1cccc(Cn2nnnc2-c2ccc(Cl)cc2)c1,0,-2,4,-1,22919*
O=C(Cc1c(C(=O)O)[nH]c2ccccc12)NCCN1CCN(c2ccccc2F)CC1,0,-4,4,?,23477*
CCc1ccc(S(=O)(=O)Nc2cc3c(cc2N2CCOCC2)n(C)c(=O)c(=O)n3C)cc1,0,1,1,-1,5843
COc1ccc(-c2nnc(SCC(=O)NCCc3ccccc3)o2)cc1,0,4,-2,0,2963
O=C(Nc1ccc(S(=O)(=O)N2CCN(Cc3ccccc3)CC2)cc1)c1cnccn1,-3,-6,-4,-2,16875*
Cc1ccn(CC(=O)O)c(=O)c1,-3,-1,3,?,22082*
CCOc1ccc(OCC)c(-c2c(=O)n(OCc3ccccc3Br)c3ccccc3[n+]2[O-])c1,1,-3,-3,0,22784*
CSc1ccccc1C(=O)NCCSc1ccccc1,-4,-2,3,-1,16492*
CN1CCN(c2cc(C(F)(F)F)nc(-c3ccccn3)n2)CC1,-9,-6,1,-1,4719
CC(=O)c1cccc(NC(=O)CSCc2ccccc2)c1,0,-3,-2,0,16402*
COc1cc(-c2nnc(SCc3ccccc3Cl)o2)cc(OC)c1OC,-4,-2,3,0,2466
CC1=C(C(=O)N(C)C)CC(CC(=O)NC(c2ccccc2)c2ccccc2)C(=O)N1CCC1=CCCCC1 (configuration not stated),-6,-11,.,0,3307
O=C(CCNc1n[nH]c(=O)[nH]c1=O)N1CCOCC1,-1,0,0,?,22002*
O=C(c1ccc(Cl)cc1)C1CCN(C(=O)N2CCOCC2)CC1,0,-2,-3,-1,19889*
SMILES,Anthrax LF prot,BoNT-F LC inh,SARS 3CLpro inh,BoNT-A LC inh2,Bead autofluor
O=C(O)C1CC(=O)N(c2ccc(OCc3ccccc3)cc2)C1 (configuration not stated),1,4,3,3,21268*
CCOC(=O)c1cnc2nc(C)nn2c1N,-5,1,7,-1,3268
O=C1c2ccccc2C(=O)N1Cc1ccc2c(c1)OCO2,-5,-1,5,0,8057
Cc1cccc(N2CCN(C(=O)C3CCCCC3)CC2)c1C,1,0,-3,0,10532
Cn1ncc2c(Nc3cccc(Cl)c3)nc(Nc3cccc(Cl)c3)nc21,2,?,2,-1,4160
CCn1c(NCc2ccccn2)nc2c1c(=O)n(C)c(=O)n2C,1,-1,-4,-1,16824*
COc1cccc(N(CC(=O)NCc2cccnc2)S(C)(=O)=O)c1,-1,-16,2,0,4357
COc1ccc(N/C=C2\CCc3ccccc3C2=O)cc1,-3,-3,34*,0,4427
COc1ccc(N/C=C2\CCOC2=O)cc1,-2,0,-7,0,16257*
Cc1noc(NS(=O)(=O)c2ccc(NC(=O)CSc3nc4c(cc3C#N)CCCCC4)cc2)c1C,-2,-7,0,-3,24886*
O=S(=O)(c1ccc2oc3ccccc3c2c1)N1CCOCC1,-1,-4,-1,0,16805*
Fc1ccc(-c2n[nH]c(=S)n2Cc2ccccc2)cc1,2,-6,3,-2,3091
CC1Cc2ccccc2N1CC(=O)NC(=O)NCc1ccco1 (configuration not stated),11,-10,-3,16,17928*
CCNC(=S)NNC(=O)c1csc(C)c1,-2,-2,0,0,2443
COc1ccc(C2=NOC(C(=O)NC(C)C)C2)cc1 (configuration not stated),2,-13,-3,-1,12116
CCOc1cc(C2C(C#N)=C(N)OC3CCCC(=O)C32)ccc1OCCN1CCOCC1 (configuration not stated),2,-5,-1,2,4713
COc1ccc(-c2cc(C(=O)Nc3c(C)nn(Cc4ccccc4Cl)c3C)no2)cc1OC,0,-6,-4,?,22371*
O=C(c1sc2ccccc2c1Cl)N1CCC2(CC1)OCCO2,-3,-6,-4,?,21877*
O=C(Nc1ccccc1)c1ccc(F)c(S(=O)(=O)N2CCOCC2)c1,0,14,3,1,9370
COc1cc(-c2nnc(-c3cccnc3)o2)cc(OC)c1OC,0,-3,6,-1,7290
O=C(CSc1nc2ccccc2c(=O)n1CCC(=O)N1CCCCC1)NCc1ccccc1,-2,-1,-2,?,23326*
Cc1ccc(-n2nc(C)cc2NC(=O)COc2cc(C)cc3oc(=O)c4c(c23)CCC4)cc1,-1,3,1,1,22051*
Cc1cc(NS(=O)(=O)c2ccc(C(C)C)cc2)no1,-4,0,-1,0,5739
Cc1scc(C(=O)NCc2ccco2)c1-c1ccccc1,-3,4,-3,5,20412*
CCCSc1ncc(Cl)c(C(=O)Nc2ccc(S(=O)(=O)Nc3ncccn3)cc2)n1,0,3,2,0,4906
N#C/C(=C/c1ccc(F)cc1)c1nc(CCN2C(=O)c3ccccc3C2=O)cs1,-3,-7,3,-2,16963*
Cc1ccc(C(=O)O)cc1-c1ccc(/C=C2/NC(=O)N(c3ccccc3)C2=O)o1,2,0,4,0,23411*
